Measured values taken from PubChem BioAssay AID1851 (National Center for Advancing Translational Sciences (NCATS), 2009).
“And” between values parts separate entries of the source, which are not always exact repeats. Equal entries are not always repeated. Screen size: about 16,000 compounds; about 5,100 (32%) were called active. About 25% were inconclusive and are not listed. The list shows a part of the results. Unmarked numbers belong to inactive results. The call rests on the fitted dose curve; in most records, active means well fitted curve in the direction sought with a large enough effect; inconclusive means small, poorly fitted or top-dose-only effect, or effect the other way; inactive means no such curve, though single readings can be large or run the other way.
On the % scale 0 is the no-effect control and ±100 the full control effect.

Each compound was assayed against Cytochrome P450 3A4 (Homo sapiens) (UniProt P08684) (assay: Cytochrome panel assay with activity outcomes). Settings: recombinant CYP, pro-luciferin dealkylation, luminescence, p450-cyp3a4; series mostly up to 57.1 µM; activity, negative = inhibition: at the top concentration.
Chain of Cytochrome P450 3A4 (Homo sapiens) (P08684 whole entry, looked up): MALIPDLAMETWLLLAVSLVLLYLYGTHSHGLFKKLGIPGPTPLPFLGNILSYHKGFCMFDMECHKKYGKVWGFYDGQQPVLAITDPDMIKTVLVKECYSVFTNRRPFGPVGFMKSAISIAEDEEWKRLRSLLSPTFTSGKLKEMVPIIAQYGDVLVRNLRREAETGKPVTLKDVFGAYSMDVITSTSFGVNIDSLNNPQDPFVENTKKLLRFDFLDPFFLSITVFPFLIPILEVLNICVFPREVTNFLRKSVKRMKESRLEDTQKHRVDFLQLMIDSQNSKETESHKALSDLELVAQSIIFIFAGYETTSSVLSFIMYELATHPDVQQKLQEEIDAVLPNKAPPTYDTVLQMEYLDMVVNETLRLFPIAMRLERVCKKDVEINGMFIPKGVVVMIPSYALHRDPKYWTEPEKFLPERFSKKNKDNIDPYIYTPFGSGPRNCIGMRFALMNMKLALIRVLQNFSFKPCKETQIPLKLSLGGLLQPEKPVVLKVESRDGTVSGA
`CC(Sc1nc(NCc2ccccc2)nc(N(C)C)n1)C(=O)Nc1ccccc1` (stereo unspecified) showed an activity, negative = inhibition of -9.99% [at 2.29 µM].
For `O=S(=O)(c1ccccc1)N1CCC2(CCN(Cc3ccccc3)CC2)CC1`, the “activity, negative = inhibition” value was -5.59%.
With `Cc1cc(Oc2ccc(-c3ccccc3)cc2)nc(N2CCOCC2)n1` the “activity, negative = inhibition” value was -13.8%.
In the case of `Cn1c(SCC(=O)c2ccc3c(c2)Cc2ccccc2-3)nnc1-c1ccccc1`, the AC50 is reported as 8.91 µM (active).
In the case of `COc1ccccc1CN1CCC2(CC1)CCN(C(=O)c1c(C)noc1C)CC2`, the “activity, negative = inhibition” value is reported as -14.3%.
With `Cc1ccc(NCC(=O)N/N=C/c2ccc(OC(=O)c3ccco3)cc2)cc1` the AC50 was 17.8 µM (active).
Compound `Nc1nc2c(c(=O)[nH]1)CN(c1ccc(S(N)(=O)=O)cc1)CN2` has an activity, negative = inhibition of -4.97% [at 11.4 µM].
`O=C(Cc1cccs1)N1CCC(c2nc3c(nnn3Cc3ccccc3Cl)c(=O)[nH]2)CC1` was tested, and the AC50 was 3.16 µM (active).
With `CC(=O)Nc1ccc(S(=O)(=O)NCC2CCC(C(=O)NCCC(C)C)CC2)cc1` (stereo unspecified) the AC50 was 17.8 µM (active).
`N#CCCn1c(=O)c(-c2cccc(C#N)c2)nc2cnc(Oc3ccccc3)nc21` was tested, and the “activity, negative = inhibition” value was -12.2%.
In the case of `OC[C@@H]1O[C@@H](n2cnc3c(NC4CCCCC4)ncnc32)[C@@H](O)[C@H]1O`, the “activity, negative = inhibition” value is reported as -10.8%.
Work on `O=C(O)CCSC1=NCCN1` yielded an activity, negative = inhibition of -3.67% [at 11.4 µM].
With `CC(C)Cn1c(=O)n(C)c(=O)c2[nH]cnc21` the AC50 was 3.98 µM (active).
For `CCOc1ccc(NC(=O)N(C2CCCCC2)C(C)c2ccncc2)cc1` (stereo unspecified), the AC50 was 15.8 µM (active).
`CC(C)(C)NS(=O)(=O)c1ccc(NC(=O)C(Sc2ccccc2)c2ccccc2)cc1` (stereo unspecified) was tested, and the AC50 was 14.1 µM (active).
With `COc1ccc(C(=O)CN2CCN(c3ccc(F)cc3)CC2)cc1OC` the AC50 was 28.2 µM (active).
In the case of `COc1ncc2nc(CCc3ccccc3)c(=O)n(C)c2n1`, the “activity, negative = inhibition” value is reported as 0.537%.
Compound `CC(C)(C)NC[C@@H](O)c1ccc(O)c(CO)n1` has an activity, negative = inhibition of 2.12% [at 11.4 µM].
With `CC(=O)N[C@@H](C(=O)O)C(C)(C)SN=O` the AC50 was “inactive”.
`CCOc1ccc(/C=C2\C(=O)c3ccccc3OC2c2ccccc2)cc1` (stereo unspecified) was tested, and the “activity, negative = inhibition” value was 17.9%.
With `N#Cc1c(-c2ccc3c(c2)OCO3)ccn2nc(-c3cccc(C(F)(F)F)c3)nc12` the “activity, negative = inhibition” value was 13.4%.
For `COc1cc([N+](=O)[O-])ccc1NC(=O)CCCOc1cccc(C)c1`, the AC50 was 5.01 µM (active).
`COc1ccc2[nH]cc(CCNc3ncncc3-c3ccc(N(C)C)cc3)c2c1` was tested, and the AC50 was 0.501 µM (active).
With `NC(=O)OC[C@H](O)COc1ccc(Cl)cc1` the activity, negative = inhibition was -3.48% [at 25.6 µM].
`COc1ccccc1CNc1cc(-c2ccc(C(=O)N(C)C)cc2)ncn1` was tested, and the AC50 was 25.1 µM (active).
In the case of `CC(C)(C)C(=O)NC(c1ccc(Cl)cc1)[C@]1(C)C[C@H]1C1CCCCC1` (stereo partly specified), the AC50 is reported as 12.6 µM (active).
For `CCOc1cc2c(C)cc(=O)oc2cc1Cl`, the “activity, negative = inhibition” value was -19.3%.
With `COc1ccc(OCc2nnc(SCC(=O)O)n2N)cc1` the “activity, negative = inhibition” value was -2.75%.
With `O=C(Cc1ccccc1)N/N=C\c1ccc(Br)o1` the “activity, negative = inhibition” value was -20.2%.
For `Fc1ccccc1NC(=S)NCCc1ccccc1`, the AC50 was 12.6 µM (active).
`CC(C)CN(C)c1nc(N)c(C(=O)N=C(N)N)nc1Cl` was tested, and the “activity, negative = inhibition” value was -3.71%.
`Cc1cnc(CNc2cc(-c3ccc(C(=O)N(C)C)cc3)ncn2)cn1` was tested, and the “activity, negative = inhibition” value was -19%.
For `COc1ccccc1C/C(N)=N/OC(=O)c1ccc(C)c([N+](=O)[O-])c1`, the AC50 was 10 µM (active).
In the case of `COc1ccccc1CNc1ccnc(-c2ccccc2C(F)(F)F)n1`, the AC50 is reported as 12.6 µM (active).
For `O=C1CCCCC(=O)c2ccccc2N1`, the “activity, negative = inhibition” value was -7.97%.
`O=C(C1CCN(S(=O)(=O)c2cccc3nsnc23)CC1)N1CCn2c1nc1ccccc12` was tested, and the AC50 was 14.1 µM (active).
In the case of `CCOC(=O)C1=C(C)NC2(O)c3ccccc3C(=O)C12O` (stereo unspecified), the “activity, negative = inhibition” value is reported as 8.09%.
`COc1ccc(-n2c(=O)c(-c3cccs3)nc3cnc(Oc4ccccc4)nc32)cc1` was tested, and the “activity, negative = inhibition” value was -9.44%.
`CCS(=O)(=O)c1ccc(O)c(NC(=O)Nc2ccccc2)c1` was tested, and the “activity, negative = inhibition” value was -25.1%.
For `C[N+](C)(C)c1cc2c(nn1)Nc1ccccc1S2`, the “activity, negative = inhibition” value was -5.56% [at 11.4 µM].
In the case of `CCN(CC)c1ccc2cc(C(C)=O)c(=O)oc2c1`, the “activity, negative = inhibition” value is reported as -19.1%.
For `COc1ccc2[nH]cc(CCNc3ncncc3-c3ccccc3OC)c2c1`, the AC50 was 0.126 µM (active).
`COc1ccccc1-c1cc(Nc2ccc(F)cc2)ncn1` was tested, and the “activity, negative = inhibition” value was -29.9%.
In the case of `CCc1nc(SCC(=O)NNC(=O)C2CCCCC2)c2ccccc2n1`, the AC50 is reported as “inactive”.
With `COC(=O)[C@@]1(Cc2ccc(F)cc2)[C@H]2c3cc(C(=O)N(C)C)n(Cc4ccc(C)c(F)c4F)c3C[C@H]2CN1C(=O)c1ccccc1` the AC50 was 0.794 µM (active).
With `Cc1cccc(CNc2nc(-c3ccc4c(c3)OCO4)nc3ccccc23)c1` the AC50 was 0.398 µM (active).
For `Nc1nonc1-n1nncc1-c1ccccc1`, the AC50 was 15.8 µM (active).
Work on `O=C(O)C[n+]1ccccc1` yielded an activity, negative = inhibition of -14.8% [at 11.4 µM].
`Nc1ccn([C@H]2O[C@H](CO)[C@@H]3[O][Sn]([c]4ccccc4)([c]4ccccc4)[O][C@H]32)c(=O)n1` was tested, and the “activity, negative = inhibition” value was 25.9% [at 11.4 µM].
`CCCN(C(=S)Nc1ccccc1)C1CCS(=O)(=O)C1` (stereo unspecified) was tested, and the “activity, negative = inhibition” value was -16.8%.
`Cc1ccc(S(=O)(=O)Oc2cc(S(=O)(=O)O)cc3cc(S(=O)(=O)O)cc(N)c23)cc1` was tested, and the activity, negative = inhibition was 0.193% [at 11.4 µM].
With `CC(C)(C)N1C(=O)[C@H]2[C@@H]3[C@H](O)[C@H](O)CC(=O)[C@H]3CC[C@H]2C1=O` the activity, negative = inhibition was -16.1% [at 11.4 µM] and -10.3% [at 11.4 µM].
`COc1cccc(CN2C(=O)N(C(C)C)C(N(O)C(=O)NC(C)C)C2(C)C)c1OC` (stereo unspecified) gave an activity, negative = inhibition of -12.5% [at 2.29 µM].
With `CCOC(=O)C1=NOC(CNC(=O)C2=NOC(CNC(=O)c3c(-c4ccccc4Cl)noc3C)C2)C1` (stereo unspecified) the AC50 was 12.6 µM (active).
With `COC(=O)C1CSC(C(=O)OC)N1C(=O)Nc1ccccc1` (stereo unspecified) the “activity, negative = inhibition” value was -29.1%.
With `Cc1ccc(-c2n[nH]c(=S)n2/N=C/c2cccn2C)cc1` the AC50 was 12.6 µM (active).
In the case of `COc1ccc(OC)c(NC(=O)c2c3c(nc4ccccc24)CCC3)c1`, the AC50 is reported as 7.08 µM (active).
For `Cc1ccc(NC(=O)c2sccc2SCc2cccc(C(F)(F)F)c2)cc1`, the AC50 was 1 µM (active).
`Cc1cc(C)c(-c2cc([C@H](C)O/N=C3/[C@H]4OC4[C@@H](O)[C@H]4[C@H]3CCn3c(=O)n(-c5ccccc5)c(=O)n34)on2)c(C)c1` (stereo partly specified) was tested, and the activity, negative = inhibition was -41% [at 11.4 µM].
For `c1ccc2c(c1)ncn2Cc1nnc2sc(-c3ccc4c(c3)OCO4)nn12`, the AC50 was 2.24 µM (active).
With `O=C(NC1CCCCCC1)c1cccs1` the AC50 was 14.1 µM (active).
In the case of `CC(C)(C)c1onc(OCP(=O)(O)O)c1C[C@@H](N)C(=O)O`, the “activity, negative = inhibition” value is reported as -6.88%.
In the case of `Cc1c(CCO)c(=O)n(C)n1C(=O)c1ccc(F)cc1`, the “activity, negative = inhibition” value is reported as -28.6%.
For `NC(=O)C1=CN([C@@H]2O[C@@H](COP(=O)(O)OP(=O)(O)OC[C@@H]3O[C@H](n4cnc5c(N)ncnc54)[C@@H](OP(=O)(O)O)[C@@H]3O)[C@H](O)[C@@H]2O)C=CC1`, the “activity, negative = inhibition” value was 0.506%.
`O=[N+]([O-])C(/C=C(\Cl)[N+](=O)[O-])=C1N(Cc2ccc(Cl)nc2)CCN1Cc1ccc(Cl)nc1` was tested, and the AC50 was 14.1 µM (active).
`Nc1cccc2cnccc12` was tested, and the AC50 was 7.94 µM (active).
For `c1nc(NCCN2CCOCC2)c2cc(-c3ccc4c(c3)OCO4)ccc2n1`, the AC50 was 5.01 µM (active).
In the case of `OCCCN=C1CCCCC1`, the activity, negative = inhibition is reported as -15.7% [at 11.4 µM].
In the case of `Nc1nc(Br)c2c(F)cccc2c1-c1ccc(F)cc1`, the AC50 is reported as 22.4 µM (active).
For `CC(=O)Nc1ccc(NC(=O)CSc2nnc(-c3ccccc3)n2Cc2ccc3c(c2)OCO3)cc1`, the AC50 was 3.55 µM (active).
Work on `O=C(Nc1cc2ccccc2oc1=O)C1CCCCC1` yielded an activity, negative = inhibition of 10.7% [at 2.29 µM].
With `CN(N=O)C(=O)N[C@H]1C(O)OC(CO)[C@@H](O)[C@H]1O` (stereo partly specified) the “activity, negative = inhibition” value was -11.7%.
`CO[C@@H]1COC(=O)[C@H](C)NC(=O)C/C=C\[C@@H](C)[C@@H](NS(=O)(=O)c2ccc(C)cc2)COC(=O)C/C=C\[C@@H]1C` gave an activity, negative = inhibition of 5.93% [at 11.4 µM].
With `O=c1oc2cc(N=Cc3ccc4c(c3)OCO4)ccc2c2ccccc12` the AC50 was 3.98 µM (active).
Compound `CCCn1cnc2c(SCC(=O)O)nc(N)nc21` has an activity, negative = inhibition of -4.33% [at 11.4 µM].
In the case of `COc1ccc(C(=O)Nc2cc(Cl)ccc2OC(=O)c2ccc(OC)cc2)cc1`, the AC50 is reported as 22.4 µM (active).
For `O=C(O)c1ccccc1N[C@H](c1ccccc1)c1ccc2cccnc2c1O`, the activity, negative = inhibition was -13.5% [at 11.4 µM].
For `Cc1ccc(S(=O)(=O)N[C@H](C(=O)O)C(C)C)cc1`, the “activity, negative = inhibition” value was -11.9% [at 11.4 µM].
With `COC(=O)CNC(=O)CN1C(=O)N(c2ccccc2)C(N(O)C(=O)Nc2ccccc2)C1(C)C` (stereo unspecified) the “activity, negative = inhibition” value was 27.6%.
For `CN(C)c1ccc(-c2cncnc2NCc2ccccc2)cc1`, the AC50 was 0.0316 µM (active).
In the case of `O=C(NC1CCCC1)c1cnn2c(C(F)(F)F)cc(-c3ccco3)nc12`, the AC50 is reported as 14.1 µM (active).
`C=CCn1c(SCC(=O)Nc2ncc(Cc3ccc(Br)cc3)s2)nnc1-c1ccncc1` was tested, and the AC50 was 1.41 µM (active).
For `COC(=O)C1=C(C)NC(=O)NC1c1ccsc1` (stereo unspecified), the “activity, negative = inhibition” value was -11.7%.
With `CCCc1cc(=O)oc2cc(OCC(=O)N3CCc4ccccc43)ccc12` the AC50 was 8.91 µM (active).
In the case of `CCN(C(=O)c1cnc(N2CCN(c3ncccn3)CC2)c2ccccc12)c1cccc(Cl)c1`, the AC50 is reported as 6.31 µM (active).
`Cc1cnc(CNc2nc(-c3ccc4c(c3)OCO4)nc3ccccc23)cn1` was tested, and the AC50 was 0.794 µM (active).
With `OC[C@@H]1NC[C@@H](O)[C@H]1O` the “activity, negative = inhibition” value was 3.03%.
`NNC(=O)[C@@H](O)[C@H](O)[C@H](O)CO` was tested, and the activity, negative = inhibition was 0.183% [at 11.4 µM].
With `Cc1ccc(-c2c(C#N)c(N)n(-c3ccccc3)c(=O)c2C#N)cc1` the activity, negative = inhibition was -3.64% [at 2.29 µM].
For `O=C(NCc1ccccc1)C(c1ccncc1)N(C(=O)c1csnn1)C1CC1` (stereo unspecified), the AC50 was 2.82 µM (active).
For `O=C(CSc1nnc(-c2ccncc2)n1Cc1ccccc1)Nc1nccs1`, the “activity, negative = inhibition” value was -23.1% [at 2.29 µM].
